{"source": "PubChem BioAssay (Tox21)", "note": "Inconclusive results are not listed. Unmarked numbers belong to inactive results. Calls of active or inactive are those of the source. The call rests on the fitted dose curve. On the % scale 0 is the no-effect control and ±100 the full control effect."}
{"target": "Beta-2 adrenergic receptor (Homo sapiens) (UniProt P07550)", "sequence (P07550 whole entry, looked up)": "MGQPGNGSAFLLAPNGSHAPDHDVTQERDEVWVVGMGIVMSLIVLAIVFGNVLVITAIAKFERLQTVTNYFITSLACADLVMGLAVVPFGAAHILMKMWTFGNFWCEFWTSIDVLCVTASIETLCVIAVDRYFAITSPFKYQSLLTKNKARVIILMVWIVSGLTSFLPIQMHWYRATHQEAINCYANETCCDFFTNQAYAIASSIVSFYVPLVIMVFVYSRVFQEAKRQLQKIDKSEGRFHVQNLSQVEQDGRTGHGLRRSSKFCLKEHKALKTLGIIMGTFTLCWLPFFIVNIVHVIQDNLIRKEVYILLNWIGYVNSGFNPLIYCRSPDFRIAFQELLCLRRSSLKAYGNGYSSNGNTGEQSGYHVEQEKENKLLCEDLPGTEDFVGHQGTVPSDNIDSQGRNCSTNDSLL", "experiment": "Adrenergic beta2 receptor (ADRB2) small molecule antagonists, cell-based qHTS assay (AID 1963592); further: nearly all actives have a fitted effect of over 50% in size", "conditions": "CHO-ADRB2 cells, isoproterenol-stimulated cAMP HTRF ratio, 0.5 h; series mostly up to 92.4 µM; activity change, negative = inhibition: at the top concentration", "from_the_text": "U.S. Tox21 Program National Center for Advancing Translational Sciences [NCATS] Division of Preclinical Innovation [DPI] U.S. Environmental Protection Agency [EPA] National Institutes of Environmental Health Sciences [NIEHS] National Toxicology Program [NTP] U.S. Food and Drug Administration [FDA] Tox21 Assay Overview: Beta adrenergic receptors (Beta-ARs) belong to the G-protein coupled receptor (GPCR) superfamily, includes three subtypes - beta1, beta2, and beta3. Beta1-AR is the predominant receptor subtype expressed in the heart, and beta2-AR is expressed in the kidney, lung, blood vessel and in the heart, and beta3 is found in the adipocytes. Beta1 and 2 ARs couple to Gs protein and elevate cyclic adenosine mono phosphate (cAMP), which activates protein kinase A and leads to the downstream signaling responsible for the physiological actions. Beta-AR agonists or antagonists are the most prescribed therapeutic agents for heart failure and asthma, and these were one of the first target receptors for the rational drug design. Tox21 10K compound library was screened using the cAMP-Gs dynamic assay (Cisbio Bioassays, Shelton, CT) to identify agonists/antagonists of the Gs-coupled human adrenergic, beta2 receptor (ADRB2) in the CHO-ADRB2 cell line (Codex BioSolutions, Inc. Gaithersburg, MD), which stably over-expresses ADRB2. The principle of cAMP-Gs dynamic assay is based on HTRF technology, which facilitates the fluorescence resonance energy transfer (FRET) between donor Europium cryptate and acceptor d2-labeled cAMP. The cAMP generated within cells competes with the red acceptor, d2-labled cAMP, for binding to the monoclonal anti-cAMP-cryptate (Europium donor). An increase in intracellular cAMP leads to the disruption of FRET signal, and the signal is inversely proportional to the cAMP concentration. Propranolol HCl (Sigma-Aldrich, St. Louis, MO) was used as a positive control in the screening.\nTox21 Assay Protocol Summary: CHO-ADRB2 cells were dispensed at 1,000/well in 4uL assay medium into white/solid 1536-well plates (Greiner Bio-One North America Inc., Monroe, NC) using a Multidrop Combi dispenser (ThermoFisher Scientific, Waltham, MA). The assay plates were incubated at 37C and 5% CO2 for an overnight (18-20hr). Then positive control and test compounds dissolved in DMSO were transferred to the assay plates at 23nL using a Pintool station (Wako, San Diego, CA). Following the compound and positive control transfer, 1uL agonist-stimulation mix containing 1nM Isoproterenol HCl, 100uM IBMX and 25uM Ro-20-1724 was added to each well of the assay plates using BioRAPTR Flying Reagent Dispenser (FRD, Beckman Coulter, Brea, CA). The assay plates were incubated at room temperature for 0.5hr. Then 2.5ul each d2-labled cAMP and anti-cAMP-cryptate solutions were added separately to each well of the assay plates using an FRD and the assay plates were incubated at room temperature for 1hr. The fluorescence signal was measured at two different wavelengths (665nm and 615nm) using an Envision plate reader (Perkin Elmer, Shelton, CT). Data were expressed as the ratio of 665 nm/615 nm."}
{"smiles": "O=C1CCCc2ccccc21", "activity change, negative = inhibition": "3.36%"}
{"smiles": "CCCN1CCCC[C@H]1C(=O)Nc1c(C)cccc1C", "activity change, negative = inhibition": "0.47% [at 42.5 µM]"}
{"smiles": "CC(=O)OCc1ccccc1", "Potency": "inactive"}
{"smiles": "CCC(=O)OC", "activity change, negative = inhibition": "0.552%"}
{"smiles": "C=CCc1cc(OC)c(O)c(C(=O)NCCO)c1", "activity change, negative = inhibition": "-0.229% [at 42.5 µM]"}
{"smiles": "O=P(O)(O)O", "Potency": "inactive"}
{"smiles": "CCn1cc(C(=O)O)c(=O)c2cc3c(cc21)OCO3", "activity change, negative = inhibition": "-0.408%"}
{"smiles": "FC(F)(F)c1ccccc1", "activity change, negative = inhibition": "0.298%"}
{"smiles": "CCCCCCCC/C=C\\CCCCCCCC(N)=O", "activity change, negative = inhibition": "1.08%"}
{"smiles": "CC[C@]1(O)C[C@@H]2CN(CCc3c([nH]c4ccccc34)[C@@](C(=O)OC)(c3cc4c(cc3OC)N(C)[C@H]3[C@@](O)(C(=O)OC)[C@H](OC(C)=O)[C@]5(CC)C=CCN6CC[C@]43[C@@H]65)C2)C1", "Potency": "inactive"}
{"smiles": "O=C(CCCN1CCC(O)(c2cccc(C(F)(F)F)c2)CC1)c1ccc(F)cc1", "activity change, negative = inhibition": "-20.2% [at 42.5 µM]"}
{"smiles": "COC(=O)CCCCC(=O)O", "activity change, negative = inhibition": "-16.7%"}
{"smiles": "CCCCCCCCCCC", "activity change, negative = inhibition": "0.258%"}
{"smiles": "CC(C)(C)c1ccc(O)c(O)c1", "Potency": "inactive"}
{"smiles": "O=C(O)CCCCCCCCCCC(=O)O", "Potency": "inactive"}
{"smiles": "NC(=O)c1ccc([N+](=O)[O-])cc1", "activity change, negative = inhibition": "5.99%"}
{"smiles": "C=COCCCC", "activity change, negative = inhibition": "0.684%"}
{"smiles": "CCc1c(Br)c(Br)c(Br)c(Br)c1Br", "activity change, negative = inhibition": "-6.07%"}
{"smiles": "COc1ccc(C(=O)c2cccc(O)c2)c(OC)c1", "activity change, negative = inhibition": "6.57%"}
{"smiles": "O=C(O)c1cc(-c2ccccc2)nc2ccccc12", "Potency": "inactive"}
{"smiles": "C=CCCC", "activity change, negative = inhibition": "2.24%"}
{"smiles": "O=C(O)c1ccc(CO)o1", "activity change, negative = inhibition": "3.98%"}
{"smiles": "O=C1Nc2ccccc2C1=O", "activity change, negative = inhibition": "5.16%"}
{"smiles": "O=C1CC2(CCCC2)CC(=O)N1CCCCN1CCN(c2ncccn2)CC1", "Potency": "inactive"}
{"smiles": "O=C(O)c1cccc(Cl)c1Cl", "activity change, negative = inhibition": "-1.68%"}
{"smiles": "CC[C@H]1CN2CCc3cc(OC)c(OC)cc3[C@@H]2C[C@@H]1C[C@H]1NCCc2cc(OC)c(OC)cc21", "Potency": "inactive"}
{"smiles": "CC(=O)[C@H]1CC[C@H]2[C@@H]3CCC4=CC(=O)CC[C@]4(C)[C@H]3CC[C@]12C", "Potency": "inactive"}
{"smiles": "C1C[C@@H]2[C@H]3CC[C@H](C3)[C@@H]2C1", "activity change, negative = inhibition": "0.786%"}
{"smiles": "Cn1cnc2c(F)c(Nc3ccc(Br)cc3Cl)c(C(=O)NOCCO)cc21", "activity change, negative = inhibition": "-1.05% [at 42.5 µM]"}
{"smiles": "C1=C\\CC/C=C\\CC/C=C\\CC/1", "activity change, negative = inhibition": "6.8%"}
{"smiles": "Oc1ccccc1O", "Potency": "inactive"}
{"smiles": "CCOc1c(N2CCOCC2)cnn(C)c1=O", "activity change, negative = inhibition": "0.097% [at 42.5 µM]"}
{"smiles": "CC(=O)N(O)CCCCCNC(=O)CCC(=O)N(O)CCCCCNC(=O)CCC(=O)N(O)CCCCCN", "activity change, negative = inhibition": "12.3% [at 42.5 µM]"}
{"smiles": "O=S(O)CO", "activity change, negative = inhibition": "-0.324%"}
{"smiles": "C1COCCO1", "activity change, negative = inhibition": "-5.28%"}
{"smiles": "O=[Si]=O", "activity change, negative = inhibition": "-3.88%"}
{"smiles": "CC(=O)c1ccccc1O", "activity change, negative = inhibition": "-14.2%"}
{"smiles": "Cc1cc(C)c(S(=O)(=O)O)cc1N=Nc1cc(S(=O)(=O)O)c2ccccc2c1O", "activity change, negative = inhibition": "-1.03%"}
{"smiles": "CCCCCCS", "activity change, negative = inhibition": "-9.3%"}
{"smiles": "O=C(O)CCC(=O)Nc1ccc(S(=O)(=O)Nc2nccs2)cc1", "activity change, negative = inhibition": "2.53% [at 42.5 µM]"}
